Bioassay records from PubChem BioAssay.
Most compounds without a hit are left out; they make up all but 9.4% or so of the library.
HTT ATP protect – protects HTT-Q103 PC12 cells, measured by ATP | Potency, µM (top dose mostly 56.4 µM), for inactives: cytoprotection (ATP increase), most hits filed as activators | PC12 HTT-Q103 induced, cytoprotection, ATP luminescence, 40 h | AID 1471 | 230,000 compounds, 0.14% hits; also: potency is read from the fitted curve at half-maximal effect; % of control where 0% means no effect; nearly all actives have a fitted effect of over 45% in size
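PC12 cells stably carrying ecdysone-inducible Htt exon 1 (Q103)–GFP were induced with 100 nM tebufenozide (final) alongside library compounds in a dose series. Cytoprotection was scored as retained ATP by ATPlite luminescence.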
ALDH1A1 inh – ALDH1A1 (human) enzyme inhibition | P00352 | Purified ALDH1A1, NADH fluorescence, propionaldehyde substrate | Potency, µM (titrated, usually from 75.3 µM), without a hit: top-dose activity, negative = inhibition, most hits filed as inhibitors | 220,000 compounds, 7.3% hits; active = well fitted inhibition curve with a large enough effect, not every such curve was filed as active; inconclusive = small, poorly fitted or top-dose-only effect, or another doubt; inactive = no such curve, though single readings can be large or run the other way;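 also: potency is read from the fitted curve at half-maximal effect; plate controls were no enzyme wells and a reference inhibitor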
IMPase inh – membrane-permeable compound that blocks inositol monophosphatase; P97697; CHO-M1 cells, IP1 accumulation, HTRF TR-FRET ratio; inhibition (IP1 accumulation), % at 46.1 µM; 120,000 tested, under 10 active; active = well fitted curve in the direction sought with a large enough effect in the signal ratio, not every such curve was filed as active; inconclusive = small, poorly fitted or top-dose-only effect, or a change in a side signal; inactive = no such curve, though single readings can be large or run the other way; the % refers to the signal ratio;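 also: cells stimulated with carbachol in lithium chloride buffer; plate controls were DMSO basal wells for no effect and reference inhibitor wells for full effect; higher means more IMPase inhibition seen as more IP1 and lower FRET ratio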
Target sequence (P97697 whole entry, looked up): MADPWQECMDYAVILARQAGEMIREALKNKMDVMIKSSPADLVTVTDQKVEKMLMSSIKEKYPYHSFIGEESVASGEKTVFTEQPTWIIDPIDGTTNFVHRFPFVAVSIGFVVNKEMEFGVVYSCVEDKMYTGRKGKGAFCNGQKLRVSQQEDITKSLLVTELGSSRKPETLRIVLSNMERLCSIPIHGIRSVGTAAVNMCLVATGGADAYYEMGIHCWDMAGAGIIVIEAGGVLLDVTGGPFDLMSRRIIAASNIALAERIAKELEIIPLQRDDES
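CHO-M1, 2000 cells/well, cultured 16–30 h; cpd up to 46 uM; carbachol (50 uM solution, stimulation buffer w/ 50 mM LiCl, pH 7.4), 30 min 37C; IP-One TR-FRET, 10 min RT; Ex 320/Em 665, 620; Hill-fit AC50.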
HttQ103 aggreg – reduces HttQ103-GFP aggregates in PC12 cells; PC12 HttQ103-GFP aggregates, Acumen cytometry, 40 h; Potency, µM (series often up to 46.1 µM), for inactives: at the top dose activity change, negative = inhibition, usual class: inhibitors; 220,000 compounds, 1.1% hits; AID 1688; also: potency is read from the fitted curve at half-maximal effect; % is scaled to controls: 0 for no effect and ±100 for the full control effect; nearly all actives have a fitted effect of over 60% in size
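PC12 cells with ecdysone-inducible HTT exon1 Q103-GFP, induced by 100 nM tebufenozide, given compounds in a concentration series. GFP aggregates (1–25 um, 6 SD above background) counted in lysates by laser-scanning cytometry, 488 nm excitation.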
IMPase Li inh – IMPase inhibition in cells with lithium potentiation; CHO-M1 cells, IP1 TR-FRET (IP-One), carbachol + lithium; 210,000 compounds, 0.35% hits; Potency, µM (top dose mostly 59.4 µM), without a hit: at the highest dose activity, negative = IMPase inhibition, most hits filed as inhibitors;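 also: IP1 builds up when IMPase is blocked and the TR-FRET signal falls; potency is read from the fitted curve at half-maximal effect; plate controls were basal vehicle for no effect and high inhibitor control for full effect; nearly all actives have a fitted effect of over 50% in size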
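Readout is a homogeneous TR-FRET IP1 immunoassay (Ex 320, Em 665 and 620), where raised cytosolic IP1 lowers signal. Cells were CHO-M1 treated 30 min at 37C with test compounds plus a little lithium; AC50 values came from Hill-equation fitting.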
HPGD block – blocks human HPGD enzyme activity | AID 894 | Potency, µM, without a hit: top-dose activity change, negative = inhibition, most hits filed as inhibitors | 150,000 compounds, 4.3% hits | purified HPGD, NADH fluorescence kinetic, PGE2 substrate | P15428; active = well fitted inhibition curve with a large enough effect, not every such curve was filed as active; inconclusive = small, poorly fitted or top-dose-only effect, or another doubt; inactive = no such curve, though single readings can be large or run the other way; also: potency is read from the fitted curve at half-maximal effect; % is scaled to controls: 0 for no effect and ±100 for the full control effect
Target sequence (P15428 whole entry, looked up): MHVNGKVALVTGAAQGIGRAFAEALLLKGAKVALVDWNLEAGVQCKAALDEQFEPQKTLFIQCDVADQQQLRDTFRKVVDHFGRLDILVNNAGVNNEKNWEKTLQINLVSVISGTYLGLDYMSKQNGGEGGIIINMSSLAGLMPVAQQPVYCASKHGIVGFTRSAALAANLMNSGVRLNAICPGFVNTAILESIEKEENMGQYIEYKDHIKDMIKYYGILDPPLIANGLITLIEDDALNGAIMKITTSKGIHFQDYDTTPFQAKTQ
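NADH formation kinetics: reaction with 30 uM PGE2 and 1 mM NAD+ (final), 20 nM enzyme, Tris-HCl pH 8 with Tween 20, after 15 min compound preincubation at room temperature. Fluorescence change, last versus first of five reads.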
An asterisk follows results filed as active; ? = inconclusive; . = not tested or not shown; [ ] = dose if it differs, or a comment. Unless noted, calls follow the shape of the dose curve; as a rule, active = well fitted curve in the direction sought with a large enough effect; inconclusive = small, poorly fitted or top-dose-only effect, or another doubt; inactive = no such curve, though single readings can be large; an effect the other way counts as inactive or inconclusive.

SMILES	HTT ATP protect	ALDH1A1 inh	IMPase inh	HttQ103 aggreg	IMPase Li inh	HPGD block
CC(=O)c1ccc(Sc2ccccc2)cc1	-1.2%[10 µM]	?	0.8	-2.0%	-9.4%	?
Clc1cccc2c1CN(C1=NCCN1)C2	0.5%	3.5%	5.5	.	7.8%	1.4%
CN(C(=O)c1ccc2c(c1)C(=O)N(CCC1=CCCCC1)C2=O)C1CCCCC1	-52.8%	0.794µM*	7.5	?	18.4%[38.3 µM]	14.1µM*
Cc1ccc(C2(O)CN(c3ccccc3C)C3=[N+]2CCS3)cc1 (stereo not drawn)	20.5%[10 µM]	20µM*	-0.3	-19.6%	8.8%	-1.3%
O=C(COc1ccccc1[N+](=O)[O-])c1ccccc1	-9.6%	2µM*	.	4.9%[9.22 µM]	-3.1%	.
c1ccc(COCCCc2cnc[nH]2)cc1	-2.0%	-14.1%	.	.	11.4%	-2.0%
Cc1cc(SCC(=O)c2ccccc2)n2nc(C)nc2n1	34.4%[10 µM]	20µM*	-13.0	-28.0%	-0.6%	-18.3%
CN(N=O)C(=O)N[C@H]1C(O)C(O)C(CO)O[C@@H]1O (stereo partly drawn)	-39.6%	-3.9%	.	.	31.6%	0.5%
Cc1ccc(C)c(NNC(N)=S)c1	.	12.6µM*	.	?	1.2%	.
O=C(CSCc1nc2ccccc2[nH]1)N1CCN(c2cccc(Cl)c2)CC1	-32.1%	-8.5%	-6.9	25.1µM*	7.1%[38.3 µM]	-1.3%
Nc1nc(SCC(=O)N2N=C3/C(=C/c4ccco4)CCCC3C2c2ccco2)n[nH]1 (stereo not drawn)	2.4%	?	-2.6	13.1%	25.0%[38.3 µM]	-4.5%
C=C(C)C(=O)/C=C/c1ccc(C(F)(F)F)cc1	.	10.1%	.	.	11.5%	-4.5%
CC1=C(C#N)C(c2ccoc2)C(C(=O)OCc2ccccc2)=C(N)S1 (stereo not drawn)	17.4%[10 µM]	28.2µM*	-11.0	-0.6%	2.8%	-18.1%
COC(=O)c1c(C(=O)NCc2ccccc2)ncn1CC(O)COc1ccccc1 (stereo not drawn)	-0.9%	7.94µM*	-1.0	5.7%	-14.6%[38.3 µM]	-8.8%
CC1(C)Cc2c(sc3ncn(N)c(=N)c23)CO1	21.8%	1.2%	4.7	-21.1%	3.4%[38.3 µM]	-2.4%
C1CCC(n2nnnc2CN2CCCC2)CC1	-3.1%	?	-3.3	6.1%	24.9%[38.3 µM]	-5.2%
COC(=O)c1ccc2c(=O)n(Cc3ccco3)c(SCC(=O)Nc3cc(C)on3)nc2c1	-15.2%	7.7%	.	14.7%	-12.3%	.
Cc1ccc(C(=O)COC(=O)CCC(=O)NC2CCCCC2)cc1[N+](=O)[O-]	24.8%	-9.3%	.	-0.8%	0.4%	.
COCCn1c(=O)c(CCc2ccccc2)nc2cnc(Oc3ccccc3)nc21	-9.4%	?	.	.	-0.9%	.
O=C(/C=C/Nc1ccccc1F)c1cccs1	-21.8%[10 µM]	?	2.5	-15.7%	-0.3%	-11.4%
CC(C)(C)c1csc(NC(=O)c2ccc(Cl)s2)n1	-104.9%	-13.8%	?	8.91µM*	11.4%[38.3 µM]	-24.0%
Cn1c(=O)c2c(nc(SCCCC#N)n2Cc2ccccc2F)n(C)c1=O	3.8%	2.82µM*	-0.4	-4.5%	22.3%	-7.1%
CC(C)(C)c1cc(-c2csc(Nc3ccccc3)[n+]2Cc2ccc(C(=O)O)cc2)cc(C(C)(C)C)c1O	-4.9%[10 µM]	.	.	0.9%[9.22 µM]	.	.
COc1cc(CN(C)CC(=O)c2[nH]c(C)c(C(C)=O)c2C)ccc1OC(F)F	4.0%[10 µM]	3.55µM*	22.7	-27.6%	17.8%[38.3 µM]	-16.7%
CC1=C(C(=O)Nc2cc(C)ccc2C)C(c2cccs2)NC(=S)N1 (stereo not drawn)	0.3%	5.62µM*	-1.2	12.6%	3.6%[38.3 µM]	-1.1%
SMILES	HTT ATP protect	ALDH1A1 inh	IMPase inh	HttQ103 aggreg	IMPase Li inh	HPGD block
CCOC(=O)c1c(C)oc2ccc(O)c(CN3CCCCC3)c12	0.2%	-4.3%	0.7	-16.9%	25.2%[38.3 µM]	-12.6%
COc1ccc(-c2nnc(SCC(=O)N3CCCC(C)C3)o2)c(OC)c1 (stereo not drawn)	-19.0%	?	3.8	6.9%	-4.0%[38.3 µM]	15.8µM*
O=C(c1ccncc1)N1CCC2(CC1)CN(c1ccccn1)C2	1.1%	?	.	.	13.1%	?
NC(=O)CSc1cn(Cc2ccccc2)c2ccccc12	-34.2%	7.94µM*	.	-8.5%	-2.0%	.
C/C(=N\NC(=S)Nc1ccccc1C)c1ccc(O)cc1	-22.0%	20µM*	.	-4.7%	3.6%	.
CCN1C(=O)C(CC(=O)Nc2ccc(F)cc2)N(CCc2ccc(OC)cc2)C1=S (stereo not drawn)	-15.8%[10 µM]	10µM*	.	2.8%[9.22 µM]	21.5%	.
Cc1ccc(S(=O)(=O)NNC(=O)c2cnn(-c3ccccc3)c2-n2cccc2)cc1	-23.2%	0.178µM*	7.2	13.2%	19.7%[38.3 µM]	-4.8%
COc1cc2cc(Br)cc(Br)c2nc1C	-1.0%	?	?	-30.4%	12.6µM*	-15.4%
CCOc1cc(/C=C2\CCCC(C(=O)C(F)(F)F)=C2O)ccc1O	-11.0%[10 µM]	0.159µM*	.	?	4.8%	-12.6%
O=C(NCc1ccccc1)C1=C[C@@H](C2CC2)C[C@@H](OCc2ccc(CO)cc2)O1	11.6%[10 µM]	11.2µM*	.	13.1%[9.22 µM]	4.4%	.
O=C(O)CCCC(=O)Nc1ccc(C(=O)N2CCCCC2)cc1	-19.0%	8.8%	12.8	6.8%	-9.9%[38.3 µM]	2.24µM*
CCOCCCNC(=O)c1ccc2c(=O)n(CCCOCC)c(=S)[nH]c2c1	-47.7%	-12.5%	.	-6.1%	-5.4%	.
COc1ccc(Br)cc1C(=O)Nc1ccc(Cc2ccncc2)cc1	-31.2%	49.8%	9.4	?	6.1%[38.3 µM]	-22.6%
COc1ccccc1Oc1ccc2c(c1)C(=O)N(CC1CCCO1)C2=O (stereo not drawn)	2.3%[10 µM]	?	.	-5.0%[9.22 µM]	.	.
CC(=O)N1CCC2(CC1)CCN(c1ccccc1)CC2	-60.9%	3.6%	.	.	12.6%	1.7%
CCOc1ccccc1N1C(=O)CC(Nc2ccc(N3CCOCC3)cc2)C1=O (stereo not drawn)	1.4%	7.94µM*	0.8	5.6%	22.0%[38.3 µM]	-16.3%
Cn1cc(SCC(=O)NCC2CCCO2)c2ccccc21 (stereo not drawn)	-3.0%	1.7%	23.7	-12.7%	5.0%[38.3 µM]	28.2µM*
COc1ccc(C(=O)N2CCN(C(=O)COc3ccccc3)CC2)cc1OC	.	.	-7.9	.	.	.
CC(=O)NC(Cc1cccc(F)c1)C(=O)NC1CCN(c2nnnn2-c2ccccc2)CC1 (stereo not drawn)	22.7%[10 µM]	1.41µM*	.	13.3%[9.22 µM]	9.1%	.
